# Assay results from the supplement of paper PMC10933113.
# Tested on: KeratinoSens (HaCaT ARE-luciferase) cells;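 active = curve rank above 3; inactive = curve rank 0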
# Assay: Nrf2/ARE luciferase activation call in qHTS KeratinoSens assay (1 = active, 0 = inactive)
row,SMILES,Nrf2/ARE luciferase activation call
1,CC(=O)[O][Cr]([OH])[O]C(C)=O.CC(=O)[O][Cr]([OH])[O]C(C)=O.CC(=O)[O][Cr]([O]C(C)=O)[O]C(C)=O,not active ARE inducer (skin sensitizer alert) (inactive)
2,CCN(C)C(=O)Oc1cccc([C@H](C)N(C)C)c1.O=C(O)[C@@H](O)[C@H](O)C(=O)O,not active ARE inducer (skin sensitizer alert) (inactive)
3,CC[N+]1(C)CCCC1.O=S(=O)([N-]S(=O)(=O)C(F)(F)F)C(F)(F)F,not active ARE inducer (skin sensitizer alert) (inactive)
4,CC[S+](CC)CC.O=S(=O)([N-]S(=O)(=O)C(F)(F)F)C(F)(F)F,not active ARE inducer (skin sensitizer alert) (inactive)
5,CCCCn1cc[n+](C)c1C.O=S(=O)([N-]S(=O)(=O)C(F)(F)F)C(F)(F)F,not active ARE inducer (skin sensitizer alert) (inactive)
6,O=C(O)c1ccccc1O.Oc1cccc2cccnc12,not active ARE inducer (skin sensitizer alert) (inactive)
7,CC(C)=CCN1CC[C@@]2(C)c3cc(O)ccc3C[C@@H]1[C@@H]2C.O=C(O)CCC(=O)O,not active ARE inducer (skin sensitizer alert) (inactive)
8,CCCC[N+]1(C)CCCCC1.O=S(=O)([N-]S(=O)(=O)C(F)(F)F)C(F)(F)F,not active ARE inducer (skin sensitizer alert) (inactive)
9,C[C@H]1[C@@H]2Cc3ccc(O)cc3[C@@]1(C)CCN2C.C[C@H]1[C@@H]2Cc3ccc(O)cc3[C@@]1(C)CCN2C.O=C(O)/C=C/C(=O)O,not active ARE inducer (skin sensitizer alert) (inactive)
10,CC[S+](C)CC.O=S(=O)([N-]S(=O)(=O)C(F)(F)F)C(F)(F)F,not active ARE inducer (skin sensitizer alert) (inactive)
11,CCCC[N+]1(C)CCCC1.O=S(=O)([N-]S(=O)(=O)C(F)(F)F)C(F)(F)F,not active ARE inducer (skin sensitizer alert) (inactive)
12,CCCCCCCCn1cc[n+](C)c1.O=S(=O)([N-]S(=O)(=O)C(F)(F)F)C(F)(F)F,not active ARE inducer (skin sensitizer alert) (inactive)
13,CCCn1cc[n+](C)c1.O=S(=O)([N-]S(=O)(=O)C(F)(F)F)C(F)(F)F,not active ARE inducer (skin sensitizer alert) (inactive)
14,CCCCCCn1cc[n+](C)c1.O=S(=O)([N-]S(=O)(=O)C(F)(F)F)C(F)(F)F,not active ARE inducer (skin sensitizer alert) (inactive)
15,C[C@H](CN1CCOCC1)C(C(=O)N1CCCC1)(c1ccccc1)c1ccccc1.O=C(O)[C@H](O)[C@@H](O)C(=O)O,not active ARE inducer (skin sensitizer alert) (inactive)
16,CCC[N+]1(C)CCCCC1.O=S(=O)([N-]S(=O)(=O)C(F)(F)F)C(F)(F)F,not active ARE inducer (skin sensitizer alert) (inactive)
17,CCCC[P+](CC)(CCCC)CCCC.CCOP(=O)([O-])OCC,not active ARE inducer (skin sensitizer alert) (inactive)
18,CCCC[N+](C)(CCCC)CCCC.O=S(=O)([N-]S(=O)(=O)C(F)(F)F)C(F)(F)F,not active ARE inducer (skin sensitizer alert) (inactive)

row,SMILES,Nrf2/ARE luciferase activation call
1,O=C(O)CC(O)(CC(=O)O)C(=O)O.Oc1cccc2cccnc12,active ARE inducer (skin sensitizer alert)
2,CCCCCCCCCCCCOS(=O)(=O)O.OCCN(CCO)CCO,not active ARE inducer (skin sensitizer alert) (inactive)
3,CCN(CC)CCc1c[nH]c2ccccc12.CCN(CC)CCc1c[nH]c2ccccc12.O=C(O)/C=C/C(=O)O,not active ARE inducer (skin sensitizer alert) (inactive)
4,O=C(O)c1ccccc1O.OCCN(CCO)CCO,not active ARE inducer (skin sensitizer alert) (inactive)
5,CCn1cc[n+](C)c1C.O=S(=O)([N-]S(=O)(=O)C(F)(F)F)C(F)(F)F,not active ARE inducer (skin sensitizer alert) (inactive)
6,CCn1cc[n+](C)c1.O=S(=O)([N-]S(=O)(=O)C(F)(F)F)C(F)(F)F,not active ARE inducer (skin sensitizer alert) (inactive)
7,O=C(O)/C=C/C(=O)O.O=C(O)/C=C/C(=O)O.c1ccc(CN2CCNCC2)cc1,not active ARE inducer (skin sensitizer alert) (inactive)
8,CCCCCCCCCCCCCC[P+](CCCCCC)(CCCCCC)CCCCCC.O=S(=O)([N-]S(=O)(=O)C(F)(F)F)C(F)(F)F,not active ARE inducer (skin sensitizer alert) (inactive)
9,CCCCCCCCCCCC(=O)O.OCCN(CCO)CCO,not active ARE inducer (skin sensitizer alert) (inactive)
10,CCC[N+]1(C)CCCC1.O=S(=O)([N-]S(=O)(=O)C(F)(F)F)C(F)(F)F,not active ARE inducer (skin sensitizer alert) (inactive)
11,CCCC[N+](C)(C)C.O=S(=O)([N-]S(=O)(=O)C(F)(F)F)C(F)(F)F,not active ARE inducer (skin sensitizer alert) (inactive)
12,CCCCCCCCCCCCCCCCCC(=O)[O-].OCC[NH+](CCO)CCO,active ARE inducer (skin sensitizer alert)
13,CCCCn1cc[n+](C)c1.O=S(=O)([N-]S(=O)(=O)C(F)(F)F)C(F)(F)F,not active ARE inducer (skin sensitizer alert) (inactive)
14,CCC(COC(=O)c1cc(OC)c(OC)c(OC)c1)(c1ccccc1)N(C)C.O=C(O)/C=C\C(=O)O (stereo unspecified),not active ARE inducer (skin sensitizer alert) (inactive)
15,CCC[n+]1ccn(C)c1C.O=S(=O)([N-]S(=O)(=O)C(F)(F)F)C(F)(F)F,not active ARE inducer (skin sensitizer alert) (inactive)
16,CCCCCCn1cc[n+](C)c1.O=S(=O)([O-])C(F)(F)F,not active ARE inducer (skin sensitizer alert) (inactive)
17,C[N+](C)(C)CCO.O=S(=O)([N-]S(=O)(=O)C(F)(F)F)C(F)(F)F,not active ARE inducer (skin sensitizer alert) (inactive)
18,O=C(O)/C=C\C(=O)O.c1ccc2nc(N3CCNCC3)ccc2c1,not active ARE inducer (skin sensitizer alert) (inactive)
